GPR151 ag = activators of human GPR151, primary screen, cell-based, PathHunter beta-arrestin, luminescence; PathHunter beta-arrestin GPR151 cells; 650,000 compounds, 1% hits; activation, % at 11.2 µM; in the data active means activation above about 4.9%
MITF inh = MITF inhibitors, primary screen, biochemical, AlphaScreen, human. AlphaScreen MITF homodimerization, bead proximity signal. inhibition, % at 2.6 µM. 650,000 compounds, 0.91% hits; in the data active means inhibition above about 50%
Target sequence (O75030 whole entry, looked up): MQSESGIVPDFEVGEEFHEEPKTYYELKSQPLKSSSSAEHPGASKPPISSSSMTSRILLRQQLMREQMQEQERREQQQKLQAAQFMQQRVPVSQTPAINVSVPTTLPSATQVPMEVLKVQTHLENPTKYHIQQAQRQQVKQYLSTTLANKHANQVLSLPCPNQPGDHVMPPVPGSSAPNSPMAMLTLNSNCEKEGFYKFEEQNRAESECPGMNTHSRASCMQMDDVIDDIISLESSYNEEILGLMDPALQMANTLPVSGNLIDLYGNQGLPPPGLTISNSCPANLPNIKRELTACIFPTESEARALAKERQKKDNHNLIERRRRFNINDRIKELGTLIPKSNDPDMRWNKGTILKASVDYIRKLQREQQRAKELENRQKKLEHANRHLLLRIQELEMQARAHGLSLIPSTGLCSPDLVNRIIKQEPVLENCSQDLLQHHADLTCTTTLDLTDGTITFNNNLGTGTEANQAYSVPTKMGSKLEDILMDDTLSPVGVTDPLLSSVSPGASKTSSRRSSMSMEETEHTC
FBW7 act = FBW7 E3 ligase activators, primary screen, biochemical, AlphaScreen, human; F-box/WD repeat-containing protein 7 (Homo sapiens), Q969H0; AlphaScreen FBW7–phospho-cyclin E peptide binding, activator screen; normalized activity (activation), % at 26.1 µM; 650,000 compounds, 0.13% hits; in the data active means normalized activity above about 1.9%;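 further: purified mutant Fbw7 with reduced substrate affinity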
TEAD-YAP inh = TEAD-YAP interaction inhibition, primary screen, TEAD-YAP interaction inhibitor project, luminescence, HEK-TIYL cells; TEAD-Gal4/YAP UAS-luciferase luminescence; inhibition, % at 9.12 µM; 640,000 compounds, 1.4% hits; in the data active means inhibition above about 32%
Numbers stand for hits; . = inactive; ! = not confirmed by another sample. An excerpt weighted towards active compounds, which were near 3.5% of everything screened.

SMILES	GPR151 ag	MITF inh	FBW7 act	TEAD-YAP inh
CC(C)(C)c1cc(C(=O)N/N=C/c2cc(Cl)ccc2O)n[nH]1	.	.	.	76
N#Cc1ccc(/C=N/NC(=O)CNc2ccc3c(c2)OCO3)cc1	.	.	.	.
CCOc1ccc(C(=O)c2cc([N+](=O)[O-])ccc2N2CCOCC2)cc1	.	.	.	60
CCOc1ccccc1Nc1nnc(SCc2cc(C(C)=O)ccc2OC)s1	.	.	.	.
N#Cc1cc(-c2ccnc(Nc3ccc(-n4cnc(-c5ccccn5)n4)cc3)n2)cc(N2CCCC(O)C2)c1 (stereo unspecified)	.	.	.	50.4
CCC[C@@H]1NC(=O)[C@@H]2C[C@H](NC(=O)N[C@@H](C)c3ccccc3)CN2C1=O	.	.	.	.
CCN1C=C/C(=C/C=c2/s/c(=C\c3sc(-c4ccccc4)c(-c4ccccc4)[n+]3CC)n(CC)c2=O)c2ccccc21	.	.	2.0	.
Clc1cc2c(c3ncccc13)OCN(Cc1ccco1)C2	.	.	.	.
COc1ccc(/C=C2/NC(=S)NC2=O)cc1OCc1ccccc1	.	.	.	.
O=C(Nc1nc(-c2ccc3ccccc3c2)cs1)c1cc([N+](=O)[O-])ccc1Cl	.	.	.	37
CN(C)CCNC(=O)C(=O)NCC(c1ccco1)S(=O)(=O)c1ccccc1 (stereo unspecified)	.	.	.	.
CN1CCC(=C2c3ccccc3Sc3ccccc32)CC1	.	.	.	.
CCc1ccc(C2=CC(c3cccc(OC)c3OC)n3ncnc3N2)cc1 (stereo unspecified)	.	.	.	.
COc1ccc(C(=O)N/N=C(/C)c2ccc(OC)cc2OC)cc1	.	.	.	.
Cc1ccc(-n2nc3ccc(NC(=O)COc4ccccc4)cc3n2)cc1Cl	.	.	5.2	.
COc1ccc(-c2cnn3c(N4CCC[C@H]4CO)ccnc23)cc1	.	.	.	57
O=C(Cn1cnc2ccccc2c1=O)NCCC(=O)N1CCOCC1	.	.	.	.
CC(=O)Nc1ccc(OCC(=O)Nc2cccc(Oc3ccccc3)c2)cc1	.	.	.	35.8
CS(=O)(=O)c1ccc(N2CCN(S(=O)(=O)c3cccs3)CC2)c(F)c1	.	.	.	.
CCCCC(=O)NC(c1ccc(Cl)cc1Cl)c1ccc2cccnc2c1O (stereo unspecified)	.	.	.	46
CCOC(=O)CCCCNCc1ccccc1F	.	.	.	.
CCn1ccc(C(=O)N2CCC(Oc3nc4c(F)cc(F)cc4s3)CC2)n1	.	.	2.4	.
COc1ccc(-c2c(C#N)c(N)nc3sc(C(N)=O)c(N)c23)cc1OC	.	.	.	.
Cc1c(NS(=O)(=O)c2ccc3c(c2)OCC(=O)N3)c(=O)n(-c2ccccc2)n1C	.	.	.	.
Cc1nn(C)c(C)c1-c1nc(NC2CC2)c2ncn(-c3ccsc3)c2n1	.	.	.	40.3
SMILES	GPR151 ag	MITF inh	FBW7 act	TEAD-YAP inh
COc1cc(/C=C2\SC(=Nc3ccccc3)NC2=O)ccc1O	.	.	.	.
Cc1ccc(C)c(-c2nc3cc(N)ccc3o2)c1	.	.	.	37
Nc1nc2c(s1)CCc1c-2cnn1-c1ccccc1	.	.	.	45
COc1cc(C2C=C(c3ccc(C)cc3)Nc3ncnn32)cc(OC)c1OC (stereo unspecified)	.	.	.	62
N#Cc1c(/N=C/c2ccc(O)cc2O)sc2c1CCCC2	.	.	.	61
O=C(Nc1cc(-c2ccccc2Oc2ccc(F)cc2)ccn1)C1CCOC1 (stereo unspecified)	.	.	.	.
COc1cccc(N2CC(NC(=O)N3CCN(c4ccc(C(C)=O)cc4)CC3)CC2=O)c1 (stereo unspecified)	.	.	.	.
CC(=O)C/C(=N/NC(N)=S)C(F)(F)F	.	.	.	55
COc1ccc(N2CCN(C(CNS(=O)(=O)c3ccc(OC)c(C)c3)c3ccco3)CC2)cc1 (stereo unspecified)	.	68.1	.	.
Oc1cc(O)c2c(c1)O[C@H](c1ccc(O)c(O)c1)[C@@H](O)C2	.	57!	.	.
CN(c1ncnc2c1cnn2-c1ccccc1)C1CCCCC1	.	.	.	93
CC(C)/C=C/CN1CCc2nnc(CNC(=O)C3CCC(=O)N3)n2CC1 (stereo unspecified)	.	.	.	.
CC(C)NC(=O)c1cc(-c2ccc(O)cc2)on1	.	.	.	43
COc1ccc(C(=O)CSc2nc3scc(-c4ccccc4)c3c(=O)n2-c2ccccc2)cc1OC	.	.	1.9	.
O=C(Nc1cc([N+](=O)[O-])ccc1F)c1cccc(F)c1	.	.	.	34
COc1ccc(OC)c(-n2c(C)cc(/C=C3/C(=N)N4C=CSC4=NC3=O)c2C)c1	.	.	.	.
O=S1(=O)c2cccc3cccc(c23)N1Cc1cccc(Cl)c1	.	.	2.1	.
O=C(NCCCc1ccccc1)c1cc([N+](=O)[O-])ccc1Cl	.	.	.	53
COc1cc(CNc2ncc(-c3ccc4c(c3)OCO4)n2C)cc(OC)c1O	.	.	.	.
CCOC(=O)c1ccc(Nc2c(N)c(=O)oc3ccccc23)cc1	.	.	.	52
CCc1nn(CC(=O)N2CCCCCC2)c(=O)c2cc3oc(C)cc3n12	.	.	.	.
COc1ccc(Nc2nc3[nH]c(=O)cc(O)c3s2)cc1	.	.	.	.
O=[N+]([O-])c1nn(-c2ccc(Cl)cc2)n(O)c1=Nc1ccccc1F	.	.	.	38
COC(=O)N1CCN(c2nc3ccccc3s2)CC1	.	.	.	.
CCOC(=O)c1sc(NC(=O)c2cc([N+](=O)[O-])ccc2Cl)nc1-c1ccccc1	.	.	.	39
CCN1CCC(Oc2ccc(-c3ccc(C#N)cc3)cc2)CC1	.	.	.	.
Cc1nnc(SCC(=O)Nc2ccc3ccccc3c2)s1	.	.	2.0	.
O=C1CC(C(=O)Nc2ccc(-c3cn[nH]c3)cc2)Cc2ccccc21 (stereo unspecified)	.	.	.	34
CN1CCN(CC(=O)N2c3ccccc3Sc3ccc(C(F)(F)F)cc32)CC1	.	.	.	.
CC(C)=CCC/C(C)=C/C=N/NC(=O)c1cc(O)cc(O)c1	.	.	.	.
